Assay results reported in PubChem BioAssay AID1347155 (National Center for Advancing Translational Sciences (NCATS), 2019).
Inconclusive results are not listed. The source made the active and inactive calls. Calls follow the shape of the dose curve; as a rule, active = well fitted inhibition curve with a large enough effect; inconclusive = small, poorly fitted or top-dose-only effect; inactive = no such curve, though single readings can be large or run the other way.

test system: Zika virus NS2B-NS3 protease (linked); test: Optimization screen NINDS Rhodamine qHTS for Zika virus inhibitors: Linked NS2B-NS3 protease assay; details: fluorogenic rhodamine substrate; series mostly up to 105 µM; activity change, negative = inhibition: at the top concentration
Outline: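 Linked NS2B-NS3 (GGGGSGGGG linker), 25 nM in 10 mM Tris-HCl pH 8.0, 0.01% Tween 20, preincubated 15 min with compound (up to 114 µM). Rhodamine110 substrate 1.5 µM; fluorescence change over 15 min (~15% conversion) fitted to 4-parameter Hill.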

| Structure (SMILES) | Potency | activity change, negative = inhibition |
| --- | --- | --- |
| O=C(Nc1ccc([N+](=O)[O-])cc1Cl)c1cc(Cl)ccc1O | 9.87 µM (active) |  |
| C[C@H]1O[C@@H](O[C@H]2CC[C@@]3(C)[C@H](CC[C@@H]4[C@@H]3C[C@@H](O)[C@]3(C)[C@@H](C5=CC(=O)OC5)CC[C@]43O)C2)C[C@H](O)[C@@H]1O[C@H]1C[C@H](O)[C@H](O[C@H]2C[C@H](O)[C@H](O[C@@H]3O[C@H](CO)[C@@H](O)[C@H](O)[C@H]3O)[C@@H](C)O2)[C@@H](C)O1 |  | 6.52% (inactive) |
| Nc1nc(=S)c2[nH]cnc2[nH]1 | inactive |  |
